Measured values from PubChem BioAssay.
Active and inactive are the calls of the source.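 How the source made its calls, unless noted: active means visually confirmed hit in the image check and inhibition above 20%; inconclusive means visually confirmed hit but inhibition not above 20%; inactive means no visual hit in the image check.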

assay: reduction of polyQ htt aggregates in cells – imaging, exon1htt(103Q)mCFP cells, high-content imaging, primary screen (AID 483;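 active means visual image review flags a hit and inhibition of aggregation exceeds 20%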;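 further: compound exposure lasted 3 days before fixation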;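 on nuclei count: percent of the per-plate median nuclei count of sample wells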); details: exon1htt(103Q)mCFP cell line, aggregate imaging, at 2 µM; inhibition of aggregation: stronger effect = higher value; nuclei count: measured here: cell count, toxicity

Which results are given for `COc1ccccc1N1CCN(Cc2nc(N)nc(Nc3ccc(C)c(Cl)c3)n2)CC1`?
nuclei count: 97.1%; inhibition of aggregation: 17.2% (inactive)

Which nuclei count does the source give for `COCCCNC(=O)CSc1ccc(Cl)cc1` here?
Its nuclei count is 93.9%.

What about the inhibition of aggregation of the same compound?
The inhibition of aggregation was -3.3% (inactive).

Which results are given for `CS(=O)(=O)NCCSCc1c(F)cccc1Cl`?
nuclei count: 106%; inhibition of aggregation: 0% (inactive)

What does the source list for `O=C(NCC1CCCO1)C1CCC(CNS(=O)(=O)c2ccccc2)CC1` (configuration not stated)?
inhibition of aggregation: -6% (inactive); nuclei count: 110%

What does the source list for `Cc1ccc(C2C(C(=O)c3sc(C)nc3C)=C(O)C(=O)N2CCN(C)C)o1` (configuration not stated)?
nuclei count: 107%; inhibition of aggregation: -12.7% (inactive)

Which results are given for `O=C(Nc1nc2c(s1)CCCC2)C1COc2ccccc2O1` (configuration not stated)?
inhibition of aggregation: 30.9% (inactive); nuclei count: 110%

assay: endothelial E-selectin expression blockers – imaging, HUVEC, immunofluorescence, MLSMR starter and 10KST1 sets, primary screen (AID 487); details: HUVEC TNFalpha-induced E-selectin immunofluorescence imaging, at 2 µM; inhibition: stronger effect = higher value; nuclei count: measured here: cell number, toxicity;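 on inhibition: signal is fraction of cell area covered by stained E-selectin grains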;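 on nuclei count: 100% = median nuclei count of all wells on the same plate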

What does the source list for `CCOCCCNC(=O)CS(=O)(=O)Cc1nc(-c2cccc(OC)c2)oc1C`?
inhibition: -6.1% (inactive); nuclei count: 97.9%

For `Cc1ccc(Br)cc1S(=O)(=O)N1CCN(c2ccccc2)CC1`, which inhibition is on record?
Its inhibition is -51.5% (inactive).

What about the nuclei count of the same compound?
Its nuclei count is 129%.

For `Cn1c(=O)c(=O)n(C)c2cc(S(=O)(=O)N3CCN(c4cccc(C(F)(F)F)c4)CC3)ccc21`, which inhibition is on record?
Its inhibition is -12.6% (inactive).

What about the nuclei count of the same compound?
The nuclei count was 104%.

Which nuclei count does the source give for `Cc1cccc(N2CCN(C(=O)C3CCCN(S(=O)(=O)c4c(C)noc4C)C3)CC2)c1C` (configuration not stated) here?
The nuclei count was 125%.

What about the inhibition of the same compound?
The inhibition was -85.1% (inactive).

With `COc1ccc(-n2c(SCC(=O)N3CCCCC3C)nnc2-c2cccnc2)cc1` (configuration not stated) as the compound, how does the inhibition read?
Its inhibition is -23.2% (inactive).

And the nuclei count?
Its nuclei count is 103%.

For `NCc1cccc(-n2cccn2)c1`, which inhibition is on record?
Its inhibition is -25.7% (inactive).

What about the nuclei count of the same compound?
The nuclei count was 115%.

For `COC(=O)CSC1=C(C#N)C(c2ccccc2)CC(=O)N1` (configuration not stated), which nuclei count is on record?
Its nuclei count is 86.9%.

And the inhibition?
Its inhibition is 7.2% (inactive).

Which nuclei count does the source give for `Oc1ccc(N2CCN(C(c3ccncc3)c3nnnn3C3CCCC3)CC2)cc1` (configuration not stated) here?
The nuclei count was 115%.

What about the inhibition of the same compound?
The inhibition was -67.5% (inactive).

Which nuclei count does the source give for `CCc1nc2scc(-c3ccccc3)c2c(=O)n1N` here?
Its nuclei count is 142%.

What about the inhibition of the same compound?
The inhibition was -361% (inactive).

With `CN(Cc1cccs1)C(=O)CCc1ccc(S(=O)(=O)N2CCOCC2)cc1` as the compound, how does the nuclei count read?
The nuclei count was 114%.

And the inhibition?
Its inhibition is -10.9% (inactive).

For `CC1=C(C(N)=O)C(c2ccccn2)n2nc(SCc3ccccc3)nc2N1` (configuration not stated), which inhibition is on record?
Its inhibition is 43.5% (inactive).

And the nuclei count?
The nuclei count was 86.4%.

For `CCOc1ccc(NC(=O)c2ccccc2O)cc1`, which inhibition is on record?
Its inhibition is -114% (inactive).

What about the nuclei count of the same compound?
Its nuclei count is 96.2%.

Which results are given for `O=S(=O)(c1ccc2ccccc2c1)N1CCCCC1`?
nuclei count: 104%; inhibition: 20.8% (inactive)

With `N#CC1=C(N)OC(c2ccccc2)=C(C#N)C1c1ccc2c(c1)OCO2` (configuration not stated) as the compound, how does the inhibition read?
The inhibition was 29.2% (inactive).

And the nuclei count?
Its nuclei count is 96.1%.

With `Cc1cc(C)c2c(=O)n(CC(=O)NCCCN3CCOCC3)sc2n1` as the compound, how does the nuclei count read?
Its nuclei count is 106%.

And the inhibition?
Its inhibition is 36.7% (inactive).

Which inhibition does the source give for `COC(=O)CNC(=O)COC(=O)c1cc(Cl)cc(Cl)c1N` here?
The inhibition was -81.4% (inactive).

What about the nuclei count of the same compound?
Its nuclei count is 123%.

For `CCOc1ccc(NCc2nnc(SCC(=O)Nc3cc(C)on3)n2-c2ccccc2OC)cc1`, which inhibition is on record?
Its inhibition is 41.6% (inactive).

What about the nuclei count of the same compound?
The nuclei count was 107%.

With `CCN(CC)CCNC(=O)c1ccc(CS(=O)(=O)c2ccc(Br)cc2)o1` as the compound, how does the nuclei count read?
Its nuclei count is 117%.

What about the inhibition of the same compound?
Its inhibition is 21.7% (inactive).

For `CCCn1c(=NC(C)=O)c(C#N)cc2c(=O)n3cccc(C)c3nc21`, which nuclei count is on record?
The nuclei count was 131%.

What about the inhibition of the same compound?
Its inhibition is -35.4% (inactive).

For `CCn1c(=O)c(C(=O)Nc2cccnc2)c(O)c2ccccc21`, which nuclei count is on record?
Its nuclei count is 107%.

What about the inhibition of the same compound?
Its inhibition is -39.9% (inactive).

For `Cc1cccc(C2CC(c3ccccc3)Nc3nc(N)nn32)c1` (configuration not stated), which inhibition is on record?
The inhibition was -47.9% (inactive).

What about the nuclei count of the same compound?
Its nuclei count is 120%.

Which results are given for `CCOC(=O)CN1CC23C=CC(O2)C(C(=O)Nc2ccc(C(C)=O)cc2)C3C1=O` (configuration not stated)?
inhibition: -18.4% (inactive); nuclei count: 127%

For `COc1ccccc1CNC(=O)C1CCCN(S(=O)(=O)c2cccc3cccnc23)C1` (configuration not stated), which inhibition is on record?
Its inhibition is -38.9% (inactive).

What about the nuclei count of the same compound?
The nuclei count was 108%.

With `COc1ccc(C2=NO[C@@H]3C(=O)N(c4ccc5c(c4)OCCO5)C(=O)[C@H]23)cc1OC` as the compound, how does the inhibition read?
Its inhibition is 11.8% (inactive).

What about the nuclei count of the same compound?
The nuclei count was 98.1%.

Which results are given for `CCOC(=O)c1ccccc1NC(=O)CSc1nnc(COc2ccccc2C)n1C`?
nuclei count: 100%; inhibition: 45.4% (inactive)

Which results are given for `COC(=O)c1sc(N2C(=O)C(O)=C(C(=O)c3ccc(C)o3)C2c2ccc(F)cc2)nc1C` (configuration not stated)?
nuclei count: 109%; inhibition: 35.1% (inactive)

What does the source list for `CCN(CCNC(=O)CS(=O)(=O)Cc1nc(-c2cccc(OC)c2)oc1C)c1ccccc1`?
inhibition: -37.8% (inactive); nuclei count: 107%

Which results are given for `CN(CCNS(=O)(=O)c1ccc2c(c1)oc(=O)n2C)Cc1ccccc1`?
inhibition: -65.3% (inactive); nuclei count: 119%

Which nuclei count does the source give for `CC1CCN(c2nc3c(c(=O)[nH]c(=O)n3C)n2CCSc2ncccn2)CC1` here?
Its nuclei count is 118%.

And the inhibition?
The inhibition was -15.9% (inactive).

Which inhibition does the source give for `COc1cc2c(C)nc(C)c(C#N)c2cc1OC` here?
Its inhibition is -12.4% (inactive).

And the nuclei count?
The nuclei count was 124%.

For `COc1ccc(N(CC(=O)Nc2ccc(F)c(Cl)c2)S(=O)(=O)c2c(C)noc2C)cc1`, which nuclei count is on record?
Its nuclei count is 104%.

And the inhibition?
The inhibition was -23.6% (inactive).

Which results are given for `Cc1nc2ncnn2c(N2CCC(C(=O)NC3CCCC3)CC2)c1Cc1ccccc1`?
inhibition: -87.8% (inactive); nuclei count: 117%

With `CCC(C)(C)NC(=O)C(c1ccco1)N(C(=O)Cn1nnc2ccccc21)c1ccc2c(c1)OCO2` (configuration not stated) as the compound, how does the inhibition read?
Its inhibition is -10.4% (inactive).

What about the nuclei count of the same compound?
The nuclei count was 102%.

For `Fc1cccc(NCc2cn3ccccc3n2)c1`, which nuclei count is on record?
Its nuclei count is 120%.

And the inhibition?
Its inhibition is -64.2% (inactive).

Which results are given for `COc1ccccc1N1CCN(Cc2nc(N)nc(Nc3ccc(C)c(Cl)c3)n2)CC1`?
inhibition: -5.6% (inactive); nuclei count: 100%

Which results are given for `COCCCNC(=O)CSc1ccc(Cl)cc1`?
inhibition: 10.2% (inactive); nuclei count: 80%

For `CS(=O)(=O)NCCSCc1c(F)cccc1Cl`, which inhibition is on record?
The inhibition was -41.6% (inactive).

What about the nuclei count of the same compound?
Its nuclei count is 96.6%.

Which nuclei count does the source give for `O=C(NCC1CCCO1)C1CCC(CNS(=O)(=O)c2ccccc2)CC1` (configuration not stated) here?
The nuclei count was 115%.

What about the inhibition of the same compound?
The inhibition was -24.2% (inactive).

With `Cc1ccc(C2C(C(=O)c3sc(C)nc3C)=C(O)C(=O)N2CCN(C)C)o1` (configuration not stated) as the compound, how does the inhibition read?
The inhibition was -161% (inactive).

And the nuclei count?
The nuclei count was 127%.

Which inhibition does the source give for `O=C(Nc1nc2c(s1)CCCC2)C1COc2ccccc2O1` (configuration not stated) here?
Its inhibition is -26.2% (inactive).

What about the nuclei count of the same compound?
The nuclei count was 114%.
